Reference: PubChem BioAssay (NCATS)
Inconclusive results are not listed. Activity calls are given as the source filed them. Unless noted, calls come from the whole dose curve; as a rule, active = well fitted inhibition curve with a large enough effect; inconclusive = small, poorly fitted or top-dose-only effect; inactive = flat fitted curve, though single readings scatter.

Columns and labels:
[1] = target: Mitogen-activated protein kinase 10 (Mus musculus) (UniProt Q61831); assay: JNK3 AlphaScreen Assay (AID 530; active = well fitted curve in either direction with a large enough effect, not every such curve was filed as active;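 note: kinase came from lysate of stimulated human HepG2 cells; signal reports phosphorylation of biotinylated GST-cJun 1-79 at Ser73 with 10 µM ATP; % is set by controls: 0 for no effect and ±100 for the full control effect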)
Summary of the method: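 HepG2 lysate (IL-1b/TNFa pre-activated) + biotin-GST-cJun 1-79 + anti-pSer73 cJun; cpd titration, 15 min RT; ATP 10 uM start; Tris pH 7.6, MgCl2, DTT, vanadate; beads in EDTA buffer; AlphaScreen.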

[2] = qHTS Assay for Lipid Storage Modulators (AID 1519; calls by dose curve; for activity change, negative = inhibition: % is set by controls: 0 for no effect and ±100 for the full control effect); details: Drosophila S3 cells, BODIPY lipid droplet/cell ratio, laser cytometry, cells loaded with oleic acid; for activity change, negative = inhibition: at 25.7 µM (top of the series)
Summary of the method: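 Cells seeded at 5,000 per well were treated with compounds over a concentration series and loaded with oleic acid (400 uM, as added). Lipid droplet fluorescence (488 nm excitation, 500-530 nm channel) was read by laser-scanning cytometry and normalized to 20 uM Triacsin C.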

[3] = target: Ubiquitin carboxyl-terminal hydrolase 1 (Homo sapiens) (UniProt O94782); assay: Inhibitors of USP1/UAF1: Pilot qHTS (AID 504865);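 note: rhodamine fluorescence freed from ubiquitin-rhodamine substrate followed over time; top concentration of the series differs between compounds; % is set by controls: 0 for no effect and ±100 for the full control effect; nearly all actives have a fitted effect of over 35% in size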
Ubiquitin carboxyl-terminal hydrolase 1 (Homo sapiens), sequence (O94782 whole entry, looked up): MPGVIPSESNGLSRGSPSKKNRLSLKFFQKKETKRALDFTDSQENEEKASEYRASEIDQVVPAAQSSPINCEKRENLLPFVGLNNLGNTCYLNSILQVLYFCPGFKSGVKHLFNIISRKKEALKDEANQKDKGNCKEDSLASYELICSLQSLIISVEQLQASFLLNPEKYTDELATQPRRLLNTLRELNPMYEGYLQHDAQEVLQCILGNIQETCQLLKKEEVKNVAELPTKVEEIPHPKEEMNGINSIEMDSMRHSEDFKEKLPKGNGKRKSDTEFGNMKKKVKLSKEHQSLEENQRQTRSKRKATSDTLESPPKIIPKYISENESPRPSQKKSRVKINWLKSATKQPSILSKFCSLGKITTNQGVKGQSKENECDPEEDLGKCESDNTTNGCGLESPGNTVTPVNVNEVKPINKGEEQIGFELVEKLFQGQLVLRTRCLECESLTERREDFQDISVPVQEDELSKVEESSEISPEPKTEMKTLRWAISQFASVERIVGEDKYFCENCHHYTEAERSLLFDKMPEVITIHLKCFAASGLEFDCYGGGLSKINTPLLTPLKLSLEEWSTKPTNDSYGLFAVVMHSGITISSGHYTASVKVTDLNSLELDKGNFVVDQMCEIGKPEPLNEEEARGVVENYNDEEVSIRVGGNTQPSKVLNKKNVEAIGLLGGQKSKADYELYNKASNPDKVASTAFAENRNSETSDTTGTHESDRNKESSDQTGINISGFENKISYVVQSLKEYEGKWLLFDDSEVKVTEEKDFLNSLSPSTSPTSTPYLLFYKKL
Summary of the method: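 Deubiquitinase activity followed as kinetic rhodamine fluorescence release from 150 nM Ub-Rho. 1 nM USP1/UAF1 with compound, after 15 min room-temperature preincubation, in HEPES pH 7.8 buffer containing TCEP, EDTA, BSA and Tween-20.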

[4] = target: Luciferin 4-monooxygenase (Photinus pyralis) (UniProt P08659); assay: Biochemical firefly luciferase enzyme assay for NPC (AID 624030);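 note: purified P. pyralis luciferase at 10 nM with luciferin and ATP substrate; 0% = DMSO and -100% = full luciferase inhibition by PTC124 control; nearly all actives have a fitted effect of over 70% in size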
Luciferin 4-monooxygenase (Photinus pyralis), sequence (P08659 whole entry, looked up): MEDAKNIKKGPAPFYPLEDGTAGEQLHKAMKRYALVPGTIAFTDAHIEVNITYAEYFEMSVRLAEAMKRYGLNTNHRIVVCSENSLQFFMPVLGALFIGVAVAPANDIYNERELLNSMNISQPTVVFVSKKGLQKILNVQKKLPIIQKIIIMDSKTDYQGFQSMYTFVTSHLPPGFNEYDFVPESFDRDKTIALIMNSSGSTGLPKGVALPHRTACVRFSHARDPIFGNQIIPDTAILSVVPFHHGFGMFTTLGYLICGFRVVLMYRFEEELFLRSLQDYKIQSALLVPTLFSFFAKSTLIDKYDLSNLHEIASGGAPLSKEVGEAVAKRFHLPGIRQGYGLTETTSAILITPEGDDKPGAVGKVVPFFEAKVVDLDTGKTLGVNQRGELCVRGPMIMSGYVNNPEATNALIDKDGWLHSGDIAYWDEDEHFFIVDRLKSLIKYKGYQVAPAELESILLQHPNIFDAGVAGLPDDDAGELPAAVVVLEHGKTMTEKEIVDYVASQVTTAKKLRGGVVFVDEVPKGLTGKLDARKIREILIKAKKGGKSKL
Summary of the method: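 Purified P. pyralis luciferase at 10 nM in 50 mM Tris Acetate (final), luminescence read within 5 minutes of enzyme addition to compounds. Activity normalised to PTC124 versus DMSO; concentration-response curves classed by r2, magnitude and activity.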

[5] = qHTS profiling for inhibitors of Plasmodium falciparum proliferation (AID 504749); note: potency is the fitted concentration of half-maximal effect;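 for activity, negative = inhibition: 0% = DMSO vehicle and full inhibition = artemisinin control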; for all read-outs here: nearly all actives have a fitted effect of over 60% in size; details: P. falciparum in erythrocytes, SYBR Green DNA, 72 h; for activity, negative = inhibition: at 12.8 µM (top of the series)
Summary of the method: (§1)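 SYBR Green fluorescence (ex 485 nm, em 535 nm) reports parasite DNA after 72 h compound exposure of infected red cells at 0.3% parasitemia, 2.5% hematocrit; signal normalized to 0.29 uM artemisinin and vehicle wells.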

3D7 = assay: as above; details: P. falciparum in erythrocytes, SYBR Green DNA, 72 h; series mostly up to 12.8 µM
Summary of the method: as §1

C2A = assay: as above; details: P. falciparum in erythrocytes, SYBR Green DNA, 72 h; series mostly up to 12.8 µM
Summary of the method: as §1

CP217 = assay: as above; details: P. falciparum in erythrocytes, SYBR Green DNA, 72 h; series mostly up to 12.8 µM
Summary of the method: as §1

CP237 = assay: as above; details: P. falciparum in erythrocytes, SYBR Green DNA, 72 h; series mostly up to 12.8 µM
Summary of the method: as §1

CP252 = assay: as above; details: P. falciparum in erythrocytes, SYBR Green DNA, 72 h; series mostly up to 12.8 µM
Summary of the method: as §1

CP291 = assay: as above; details: P. falciparum in erythrocytes, SYBR Green DNA, 72 h; series mostly up to 12.8 µM
Summary of the method: as §1

CP297 = assay: as above; details: P. falciparum in erythrocytes, SYBR Green DNA, 72 h; series mostly up to 12.8 µM
Summary of the method: as §1

ECU = assay: as above; details: P. falciparum in erythrocytes, SYBR Green DNA, 72 h; series mostly up to 12.8 µM
Summary of the method: as §1

HB3 = assay: as above; details: P. falciparum in erythrocytes, SYBR Green DNA, 72 h; series mostly up to 12.8 µM
Summary of the method: as §1

PAD = assay: as above; details: P. falciparum in erythrocytes, SYBR Green DNA, 72 h; series mostly up to 12.8 µM
Summary of the method: as §1

PC26 = assay: as above; details: P. falciparum in erythrocytes, SYBR Green DNA, 72 h; series mostly up to 12.8 µM
Summary of the method: as §1

SC27B = assay: as above; details: P. falciparum in erythrocytes, SYBR Green DNA, 72 h; series mostly up to 12.8 µM
Summary of the method: as §1

[6] = target: Glucocorticoid receptor (Homo sapiens) (UniProt P04150); assay: GR-EFC Redistribution (AID 451; calls by dose curve; note: potency is the fitted concentration of half-maximal effect); details: CHO-K1 GR-EFC translocation, beta-gal luminescence, 2 h
Glucocorticoid receptor (Homo sapiens), sequence (P04150 whole entry, looked up, the tested form may be a part): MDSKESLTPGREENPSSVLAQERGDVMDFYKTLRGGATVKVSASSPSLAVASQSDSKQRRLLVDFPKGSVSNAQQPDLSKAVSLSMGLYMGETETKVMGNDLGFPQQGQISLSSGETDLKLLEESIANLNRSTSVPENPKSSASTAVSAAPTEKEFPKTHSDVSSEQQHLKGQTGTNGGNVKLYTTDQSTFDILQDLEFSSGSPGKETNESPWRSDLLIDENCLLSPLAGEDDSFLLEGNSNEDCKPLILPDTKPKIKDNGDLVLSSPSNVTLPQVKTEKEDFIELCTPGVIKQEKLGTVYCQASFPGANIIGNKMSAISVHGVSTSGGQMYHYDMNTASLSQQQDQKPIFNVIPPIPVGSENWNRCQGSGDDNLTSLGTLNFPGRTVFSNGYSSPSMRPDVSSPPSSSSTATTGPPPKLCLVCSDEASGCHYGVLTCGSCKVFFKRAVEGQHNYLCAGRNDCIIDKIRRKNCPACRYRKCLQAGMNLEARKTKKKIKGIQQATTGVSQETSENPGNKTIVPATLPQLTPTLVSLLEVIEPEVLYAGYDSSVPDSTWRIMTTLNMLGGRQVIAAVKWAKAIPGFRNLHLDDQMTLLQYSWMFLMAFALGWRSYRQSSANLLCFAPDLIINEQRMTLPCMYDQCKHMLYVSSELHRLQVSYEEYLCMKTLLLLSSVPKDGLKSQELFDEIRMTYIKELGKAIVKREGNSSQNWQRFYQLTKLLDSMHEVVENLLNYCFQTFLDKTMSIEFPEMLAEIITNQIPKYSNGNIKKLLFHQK
Summary of the method: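 CHO-K1 cells expressing nuclear EA and GR-ED fragments of b-gal; compounds titrated up to 46 uM final, 2 h at 37 C. GR nuclear translocation read as complemented b-gal luminescence after 1 h RT detection.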

CP238 = assay: qHTS profiling for inhibitors of Plasmodium falciparum proliferation (AID 504749); note: nearly all actives have a fitted effect of over 60% in size; note: potency is the fitted concentration of half-maximal effect;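 for activity, negative = inhibition: 0% = DMSO vehicle and full inhibition = artemisinin control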; details: P. falciparum in erythrocytes, SYBR Green DNA, 72 h; series mostly up to 12.8 µM
Summary of the method: as §1

[7] = target: 3',5'-cyclic-AMP phosphodiesterase 4B (Homo sapiens) (UniProt Q07343); assay: qHTS Assay for Inhibitors of PDE-IV (AID 607; active = well fitted activation curve with a large enough effect in the main read-out, with a control signal flat, not every such curve was filed as active; note: % of control where 0% means no effect)
3',5'-cyclic-AMP phosphodiesterase 4B (Homo sapiens), sequence (Q07343 whole entry, looked up): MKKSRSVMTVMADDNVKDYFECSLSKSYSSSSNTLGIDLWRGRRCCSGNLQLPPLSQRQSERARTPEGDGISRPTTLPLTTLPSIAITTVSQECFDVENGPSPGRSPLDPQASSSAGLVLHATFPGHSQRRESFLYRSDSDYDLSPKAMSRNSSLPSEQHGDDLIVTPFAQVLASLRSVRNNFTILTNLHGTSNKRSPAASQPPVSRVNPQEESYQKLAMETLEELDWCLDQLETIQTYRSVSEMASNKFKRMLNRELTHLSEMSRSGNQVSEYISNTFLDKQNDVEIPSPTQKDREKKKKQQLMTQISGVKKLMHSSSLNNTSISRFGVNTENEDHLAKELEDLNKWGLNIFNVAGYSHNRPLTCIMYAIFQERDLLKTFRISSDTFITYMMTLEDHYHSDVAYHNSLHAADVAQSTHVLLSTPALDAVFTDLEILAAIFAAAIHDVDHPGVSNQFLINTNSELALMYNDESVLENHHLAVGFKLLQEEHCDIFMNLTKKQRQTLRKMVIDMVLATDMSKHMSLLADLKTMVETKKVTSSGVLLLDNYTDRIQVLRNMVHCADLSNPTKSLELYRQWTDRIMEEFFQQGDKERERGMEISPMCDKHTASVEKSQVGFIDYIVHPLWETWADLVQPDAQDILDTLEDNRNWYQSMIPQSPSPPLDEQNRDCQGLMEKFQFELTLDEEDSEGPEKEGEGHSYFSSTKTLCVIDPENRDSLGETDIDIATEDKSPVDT
Summary of the method: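 HEK293 ACTOne cells with CNG channel (1000/well), endogenous PDE4; membrane potential dye, compounds up to 22.9 uM final. Fluorescence Ex 535/Em 590; RO 20-1724 (100 uM final) as reference.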

[8] = measured here: cell count channel max response
[9] = measured here: lipid channel max response

CN1CCO[C@H](c2ccccc2)c2ccccc2C1
-10.4%: max response [2, 8]
active: Potency (CP237) 2 µM
-11.4%: max response [2, 9]
inactive: Potency [1] | activity change, negative = inhibition [2] -1.73% | Potency [3] | Potency [4] | activity, negative = inhibition ([5]; parasite line A) -5.98% | activity, negative = inhibition ([5]; parasite line B) 0.83% | Potency (3D7) | Potency (C2A) | Potency (CP217) | Potency (CP252) | Potency (CP291) | Potency (CP297) | Potency (ECU) | Potency (HB3) | Potency (PAD) | Potency (PC26) | Potency (SC27B)

Clc1ccc([C@H](Cn2ccnc2)OCc2c(Cl)cccc2Cl)c(Cl)c1
-21.7%: max response [2, 9]
active: Potency ([5]; parasite line B) 3.16 µM | Potency (3D7) 2.51 µM | Potency (CP217) 2.24 µM | Potency (CP237) 3.16 µM | Potency (CP238) 3.55 µM | Potency (CP252) 3.16 µM | Potency (ECU) 1.78 µM | Potency (HB3) 3.98 µM | Potency (PAD) 3.55 µM | Potency (PC26) 4.55 µM | Potency (SC27B) 1.58 µM
inactive: Potency [6] > 20.6 µM | Potency [1] | activity change, negative = inhibition [2] -0.836% | Potency [4]
-18.9%: max response [2, 8]

CN1CCC[C@@H](CC2c3ccccc3Sc3ccccc32)C1
-6.24%: max response [2, 9]
-0.662%: max response [2, 8]
inactive: Potency [6] > 20.6 µM | Potency [1] | outcome [7] | activity change, negative = inhibition [2] -5.3% | Potency [3] | Potency [4] | activity, negative = inhibition ([5]; parasite line A) -16.3% | Potency (C2A) | Potency (CP217) | Potency (CP238) | Potency (CP252) | Potency (CP297) | Potency (ECU) | Potency (HB3) | Potency (PAD) | Potency (SC27B)

Cc1onc(-c2ccccc2Cl)c1C(=O)N[C@H]1C(=O)N2[C@H]1SC(C)(C)[C@H]2C(=O)O
inactive: Potency [6] > 20.6 µM | Potency [1] | outcome [7] | activity change, negative = inhibition [2] -0.309% | Potency [3] | Potency [4] | activity, negative = inhibition ([5]; parasite line A) 10.5% | activity, negative = inhibition ([5]; parasite line B) 7.79% | Potency (3D7) | Potency (C2A) | Potency (CP217) | Potency (CP237) | Potency (CP238) | Potency (CP252) | Potency (CP291) | Potency (CP297) | Potency (ECU) | Potency (HB3) | Potency (PAD) | Potency (PC26) | Potency (SC27B)
7.41%: max response [2, 9]
6.25%: max response [2, 8]

CNCCC=C1c2ccccc2C=Cc2ccccc21
-8.1%: max response [2, 9]
inactive: Potency [6] > 20.6 µM | Potency [1] | activity change, negative = inhibition [2] -3.6% | Potency [3]
-2.2%: max response [2, 8]
